Reference: PubChem BioAssay (NCI)
This is part of a sample that, as a whole, favours compounds with a hit. Of some 83,000 tested, about 20% had one in any assay.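 Values shown are percent growth following 48 h exposure of cells in 96-well plates to a single concentration of compound; below 10 was considered active.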 A number with no mark means an inactive call. The source made the active and inactive calls.

The compounds below were run on RPMI-8226 leukemia (assay: NCI-60 one-dose screen, 48 h (100 = growth as untreated, 0 = no growth, -100 = all killed)). Details: 10 µM unless noted.
Description: Growth inhibition of the RPMI-8226 human tumor cell line is measured as a screen for anti-cancer activity. Cells are grown in 96 well plates and exposed to the test compound for 48 hours. Compounds are tested at a single concentration, which is 10^-5 M for most compounds. The reported endpoint is percent growth (GI% or GIPRCNT), where numbers from 0 - 100% represent growth inhibition, and numbers from -100% - 0 represent cell death. For example, a value of 40 represents 60% growth inhibition. A value of 0 means no net growth occurred over the course of the experiment. A value of -40 indicates 40% of cells at the beginning of the experiment died by the end of the experiment. A value of -100 means all cells are dead at the end of the experiment.
NCI-60 Human Tumor Cell Lines Screen was performed using the standard one-dose NCI protocol, which is described in more detail at https://dtp.cancer.gov/discovery_development/nci-60/default.htm.
Compounds with GIPRCNT values below 10 were considered active. Activity score was based on GIPRCNT using the following formula: […]
Score is 0 for GIPRCNT values of 100 or above, 50 for GIPRCNT values of 0, and 100 for GIPRCNT values of -100.

SMILES | growth
N#Cc1c(-c2ccc(Cl)cc2)nc(NN2C(=O)c3ccccc3C2=O)nc1N1CCOCC1 | 105%
CNc1nnc2n(-c3ccccc3)c(=O)c3cnn(-c4ccccc4)c3n12 | 85.3%
CCOC(=O)c1ccc(NC(=O)c2nc(-c3cc(OC)c(OC)c(OC)c3)n(-c3ccc(Cl)cc3)n2)cc1 | 82.1%
Cc1nc2sc(C(=O)Nc3ccc(Br)cc3)c(N)c2cc1C(O)c1ccccc1 (stereo not given) | 55.4%
COc1ccc(C(=O)N2c3ccccc3Sc3ccccc32)c(OC)c1 | 16.2%
COc1ccc(C/C(C)=C(\c2ccc(Cl)cc2)c2ccc(OCCN3CCCCC3)cc2)cc1 | 90.6%
[O-]/[N+](=C\c1ccc(-n2cc(Cc3ccccc3Cc3cn(-c4ccc(/C=[N+](/[O-])c5ccccc5)cc4)nn3)nn2)cc1)c1ccccc1 | 103%
CCCNc1nc2ccccc2c2c1S(=O)(=O)c1ccc(Cl)cc1C2=O | -10.2% (active)
Cc1ccc(CNc2ccc3nc(CCC4CCCCC4)[nH]c3c2)cc1 | -24.6% (active)
Cc1nc2sc(C(=O)Nc3cccc4ccccc34)c(N)c2cc1C(O)c1ccccc1 (stereo not given) | 0.145% (active)
CCC(=C(c1ccc(OCCN2CCCCC2)cc1)c1ccc(OCCN2CCCCC2)cc1)c1ccc(Cl)cc1 | -59.8% (active)
COc1cc2c(c(OC)c1OC)CCC(c1cccc(C(=O)Nc3cccc(Cl)c3)c1)O2 (stereo not given) | 39.1%
COc1ccc(C(=O)c2cc3c(N)c(C(=O)Nc4ccc(C)cc4)sc3nc2C)cc1 | 24.1%
COc1ccc(/C=N\Nc2nc(SCCC(C)C)nc(-c3ccc(OC)cc3)c2C#N)cc1 | 54.4%
COc1cc2oc(-c3cccc(NC(=O)c4ccccc4)c3)cc(=O)c2c(OC)c1OC | 26.6%
C=CCOC(=O)Nc1cccn([C@H](Cc2ccccc2)C(=O)NCCC(C)C)c1=O | 85.9%
C=CCc1c(O)c(C(=O)/C=C/c2ccccc2)c(OC)c2ccoc12 | 6.17% (active)
N#Cc1nc(-c2ccc(F)cc2)oc1S(=O)(=O)N1CCCCC1 | 49.4%
COc1cc2nc3cc([N+](=O)[O-])ccc3c(NCCNCC(C)O)c2cc1OC (stereo not given) | -13% (active)
COC1/C=C/OC2(C)Oc3c(C)c(O)c4c(O)c(c(/C=N/Nc5ccc([N+](=O)[O-])cc5[N+](=O)[O-])c(O)c4c3C2=O)NC(=O)C(C)=C/C=C/C(C)C(O)C(C)C(O)C(C)C(OC(C)=O)C1C (stereo not given) | 7.67% (active)

SMILES | growth
COc1ccc2c(c1)c(-c1nc(-c3c[nH]c4ccncc34)cs1)cn2C | -36.7% (active)
CCO/C=N/C1=C(C#N)C(c2ccc(Cl)cc2)c2sc3c(F)cccc3c2O1 (stereo not given) | 54.2%
O=C(Nc1ccc(Oc2cccc(Cl)c2)c(Cl)c1)c1cnccn1 | 18.1%
Cc1ccc(C(=O)c2ccc(CC(=O)N/N=C/c3ccccc3O)n2C)cc1 | 81.4%
CCCCNC(=O)Oc1ccc(/C(=C(/C)Cc2ccc(OC)cc2)c2ccc(OCCN(CC)CC)cc2)cc1 | 66.3%
CC(=O)c1c(C)nc(SCC(=O)Nc2cccc(O)c2)n1-c1ccc(Cl)cc1 | 97%
CC/C(=C(/c1ccc(Cl)cc1)c1ccc(OCCN(C)C)cc1)c1ccc(Cl)cc1 | 32.8%
COc1cc(OC)c(NC(=O)c2cc3ccccc3cc2O)cc1Cl | 7.51% (active)
CN1C(=O)/C(=C\c2nc([P+](c3ccccc3)(c3ccccc3)c3ccccc3)c(N3CCOCC3)o2)SC1=S | -21.1% (active)
Cc1sc2nc(NCCc3c[nH]c4ccc(Cl)cc34)[nH]c(=O)c2c1C | 18.8%
O=C(CSc1nnc(-c2cnccn2)n1-c1ccccc1)c1ccc(Cl)cc1 | 92%
CNC(=O)c1[nH]cc(-c2ccc(OC)cc2)c1-c1cc(OC)c2c(c1OC)OCO2 | 108%
COc1ccc2cc1Oc1ccc(cc1)C[C@H]1c3c(cc4c(c3Oc3cc5c(cc3OC)CCN(C)[C@@H]5C2)OCO4)CCN1C | 48%
Cc1ccc2c(c1)=C/C(=C\c1cc(-c3ccccc3)oc1O)C(=O)N=2 | 94.2%
COc1ccc(/C=C/C(=O)c2cccc(OCCCCOc3cccc(C(=O)/C=C/c4ccc(OC)c(OC)c4)c3)c2)cc1OC | 35.6%
CSc1nc(N)c(NS(=O)(=O)c2ccc(C(C)=O)cc2)c(=O)[nH]1 | 110%
CC(C)(C)[Si](C)(C)OC1[C@@H](CNC(=O)NC(=O)NC(N)=O)O[C@@H](n2cnc3c(NC(=O)Nc4ccccc4)ncnc32)[C@H]1O[Si](C)(C)C(C)(C)C (stereo not given in full) | 69.1%
C=C1C(=O)O[C@H]2[C@H]1CC/C(COC(=O)/C=C\C(=O)NCc1ccc(Cn3c(=O)sn(CCI)c3=O)cc1)=C\CC[C@@]1(C)O[C@@H]21 | 22.4%
COc1ccc(-c2cc(-c3ccc(Cl)cc3)c(C#N)c(=O)n2Cc2ccc(C(=O)Nc3ccccc3N)cc2)cc1 | 57.1%
CCOC(=O)c1c(NC(=O)c2ccc(Cl)cc2)sc2c(CN(C)C)c(O)ccc12 | -13% (active)
